Most compounds without a hit are left out; they make up all but 3.4% or so of the library.
GalR3 antag = human GalR3 antagonism. O60755. HEK293 GalR3-CNG cAMP membrane potential fluorescence; galR3 body fused to GalR1 C-terminus. inhibition, % at 3 µM. 360,000 compounds, 0.44% hits. AID 651719;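 active = inhibition above the screen-wide average plus 3 SD, cut at about 13% in these data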;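 also: forskolin and galanin both at EC90 stimulate the cells; cAMP rise reported by CNG channel membrane potential dye signal; 0% = forskolin plus galanin with DMSO and 100% = forskolin alone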
SMARCA2 activ = increases SMARCA2 function in MMTV reporter cells | MG213 cells, MMTV-luciferase reporter, dexamethasone, overnight | activation, % at 9.1 µM | 370,000 compounds, 1% hits; in the data active = activation above about 7.8%;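 also: 0% = vehicle wells and 100% = reference activator wells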
NR2F2 inh = blocks human COUP-TFII nuclear receptor. 370,000 compounds, 0.7% hits. AID 686940. inhibition, % at 8.6 µM. P24468. HEK293T NGFI-A luciferase reporter, luminescence;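 active = inhibition above a per-plate cutoff, mean inhibition of test wells between control levels plus 3 SD, cut at about 38% in these data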;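 also: cells cotransfected with COUP-TFII expression vector driving the NGFI-A reporter; 0% = median of COUP-TF2 test wells and 100% = reporter-only cells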
Target sequence (P24468 whole entry, looked up): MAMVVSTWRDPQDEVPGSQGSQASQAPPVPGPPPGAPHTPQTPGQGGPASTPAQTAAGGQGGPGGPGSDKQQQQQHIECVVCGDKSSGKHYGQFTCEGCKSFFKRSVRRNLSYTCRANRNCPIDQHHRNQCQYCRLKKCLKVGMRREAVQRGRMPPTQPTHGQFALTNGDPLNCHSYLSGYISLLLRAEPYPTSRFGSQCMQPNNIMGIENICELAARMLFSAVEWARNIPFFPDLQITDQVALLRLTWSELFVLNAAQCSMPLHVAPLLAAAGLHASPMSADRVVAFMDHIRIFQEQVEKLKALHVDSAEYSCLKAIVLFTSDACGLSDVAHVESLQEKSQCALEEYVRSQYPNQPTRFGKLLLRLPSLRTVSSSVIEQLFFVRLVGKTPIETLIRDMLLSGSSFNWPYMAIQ
GAA850 FXN act = frataxin GAA850 promoter activation. activation, % at 6 µM. AID 540364. HEK293 lucGAA850 FXN promoter luciferase reporter, 24 h; percent of 10 µM SAHA response. 360,000 compounds, 0.56% hits;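 active = activation above the average of all compounds screened plus 3 SD, cutoff fixed separately per campaign, cut at about 7.5% in these data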;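 also: 0% = DMSO wells and 100% = 10 µM SAHA wells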
Cardio protect = myocardial damage modulation in H9c2 cells; H9c2 cardiomyocytes, H2O2 injury protection, ATPLite, 2 h; protection from H2O2 cell death, % at 20 µM; 360,000 compounds, 0.63% hits; AID 588492;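 active = compounds giving at least 50% protection of heart cells from peroxide-induced death in the single-dose screen, raw or plate-pattern-corrected value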;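 also: 0% = DMSO wells with peroxide and 100% = DMSO wells without peroxide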
Gli-Sufu block = Gli-Sufu pathway antagonism; Sufu-KO-LIGHT fibroblasts, Gli luciferase reporter luminescence; inhibition, % at 5 µM; 340,000 compounds, 0.74% hits;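 active = inhibition above about 55%, limit read from the data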;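 also: 0% = DMSO-treated cells and 100% = wells with medium but no cells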
Numbers without * were called inactive; . = no result given.

SMILES	GalR3 antag	SMARCA2 activ	NR2F2 inh	GAA850 FXN act	Cardio protect	Gli-Sufu block
CC1CCN(C(=O)C2Cc3ccccc3CN2S(=O)(=O)c2ccc(F)cc2)CC1 (stereo not drawn)	-1	-1	0	11*	9	1
O=Cc1c(-c2ccc(F)cc2)nc2ccccn12	-1	-3	3	2	6	-9
CC(Sc1nnc(C(C)Oc2ccc(F)cc2)o1)C(=O)NCc1ccc2c(c1)OCO2 (stereo not drawn)	-5	0	9	0	0	.
Clc1ccccc1-c1nc(N/N=C/c2cccnc2)c2ccccc2n1	-3	-1	10	0	78*	-11
CC(C)(C)c1ccc(S(=O)(=O)N(CCCN2CCOCC2)Cc2cccs2)cc1	-5	-4	4	0	-5	13
COc1ccccc1OCC(=O)Nc1ccccc1C(=O)NCc1ccco1	-4	0	5	-1	24	12
Cc1nn(-c2ccccc2)c(Cl)c1/C=N/Nc1nc2ccccc2[nH]1	-8	7.9*	-54	0	-21	-128
CCN(CC(=O)Nc1cc(Cl)ccc1C)C(=O)CCc1nc2ccccc2c(=O)[nH]1	0	4	4	2	69*	2
COc1c(O)cccc1/C=N/NC(=O)Cn1ccnc1C	-1	2	17	1	57*	4
COc1ccc(-c2cc(-c3nnc(COC(=O)C4CC4)o3)c3ccccc3n2)cc1OC	0	-3	-13	3	80*	-8
O=C(NNc1c2ccccc2nc2ccccc12)c1cccc(O)c1	-1	7	-4	3	51*	-7
CCCCOc1ccc(-c2cn3ccccc3n2)cc1[N+](=O)[O-]	-3	7	-61	2	-13	-67
COc1ccc(-n2nc(C(=O)NCC(=O)Nc3cc(OC)c(OC)c(OC)c3)c3ccccc3c2=O)cc1Cl	-7	-1	23	-7	58*	29
CC(Cc1ccccc1)NC(=O)c1ccc([N+](=O)[O-])cc1 (stereo not drawn)	-3	7.8*	-36	6	-3	-87
O=C(CCc1nc2ccccc2c(=O)[nH]1)N1CCN(S(=O)(=O)c2cc(Cl)ccc2Cl)CC1	2	1	1	1	61*	-2
COc1ccc(-c2cc(NC=O)c3ncc(-c4cccc(C(F)(F)F)c4)n3c2)cc1OC	-4	0	9	3	17	.
CCC(=NNC(=O)c1ccc2c(c1)nc(C)n2CC)c1cc(F)ccc1O	-3	-4	-4	-1	52*	28
FC(F)(F)c1cc(-c2ccccc2)nc(-n2cncn2)n1	-4	0	10	3	-2	3
CC(=O)N1c2ccc(S(=O)(=O)N3CCC(C(=O)Nc4cccc(Cl)c4)CC3)cc2CC1C (stereo not drawn)	-3	-3	21	-1	-3	73*
CSc1nc(O)c(/C=C2\C=Nc3ccccc32)[nH]1	0	3	-15	5	-2	6
COc1ccc(-c2cc(NC=O)c3ncc(-c4cccc(C(C)=O)c4)n3c2)cc1	2	0	-4	3	65*	.
CCC1Oc2ccc(C)cc2N(CC(=O)NCCN2CCOCC2)C1=O (stereo not drawn)	-7	2	5	0	1	22
C/C(=N\NC(=O)c1cc(-c2cccnc2)nc2ccccc12)c1ccccc1O	-1	-3	16	-5	60*	34
Cn1c(N)c(C#N)c(-c2ccccc2)c(C#N)c1=O	-6	-4	-14	1	8	.
Cn1c(=N)n(CC(=O)c2ccc(Br)s2)c2ccccc21	-6	5	-34	6	-33	-17
SMILES	GalR3 antag	SMARCA2 activ	NR2F2 inh	GAA850 FXN act	Cardio protect	Gli-Sufu block
CCOC(=O)c1cccc(NC(=O)CN(C)S(=O)(=O)c2ccc(Cl)s2)c1	.	-4	16	.	.	.
Oc1[nH]c2ccc(Br)cc2c1N=NC(=S)N1CCOCC1	13*	-5	36	-13	40	86*
CC1(C)Oc2cc3oc(=O)ccc3c3c2C2C1CCC(C)(O3)C2O (stereo not drawn)	-6	0	21	0	5	.
COC(=O)[C@]12C[C@H](CC(=O)N3CCOCC3)C(=O)N(Cc3ccco3)C1=C[C@H](COCc1ccccc1)O[C@@H]2C	.	3	-29	.	.	.
CCOC(=O)C1=CCN(S(=O)(=O)c2ccccc2C)C1c1cccc(Br)c1 (stereo not drawn)	-8	-3	3	.	-3	.
O=C(Cc1ccccc1F)Nc1nc(-c2cccs2)cs1	-5	2	-16	0	2	-34
CC(=NO)C1CCC2C3CCC4CC(=NO)CCC4(C)C3C(C)(O)CC12C (stereo not drawn)	-7	-2	-5	-3	60*	8
Oc1c(C(c2ccc(Cl)cc2)N2CCCC2)cc(Cl)c2cccnc12 (stereo not drawn)	-5	-2	34	-2	72*	21
Cc1c(O)ccc2c3c(c(=O)oc12)CCC(C)C3 (stereo not drawn)	0	1	3	0	52*	1
O=C(CCc1ccc(O)c(O)c1)N/N=C/c1ccc2c(c1)OCO2	1	0	8	3	87*	1
C[C@H](NC(=O)c1nc[nH]c1C(=O)NCC(=O)OCc1ccccc1)C(=O)OCc1ccccc1	-2	1	1	-1	77*	-7
O=C1ON=C(c2ccccc2)/C1=C/c1ccc(O)c(O)c1	-9	-1	6	3	58*	42
CC(=O)N1c2ccc(S(=O)(=O)N3CCC(C(=O)Nc4ccc(C)cn4)CC3)cc2CC1C (stereo not drawn)	-10	-4	6	-1	-1	12
COc1ccc(-c2cc(-c3nnc(COC(=O)C4CC4C)o3)c3ccccc3n2)cc1OC (stereo not drawn)	-2	-1	20	-5	85*	-4
O=C(c1ccco1)N1CCN(Cc2nc3ccc([N+](=O)[O-])cc3c(=O)n2-c2ccccc2F)CC1	6	4	-11	-4	54*	18
O=C(CSc1nc2[nH]ncc2c(=O)n1-c1ccccc1)c1ccc2c(c1)OCCO2	-2	1	3	2	46*	5
O=C(NNC(=O)c1cccnc1SCc1cccc([N+](=O)[O-])c1)c1ccccn1	1	-3	20	-7	83*	45
N#CCSc1ccccc1NC(=O)CN1C(=O)C2CC=CCC2C1=O (stereo not drawn)	-2	0	3	0	5	16
CCOc1cc(N2CCOCC2)c(OCC)cc1NC(=O)Cn1[nH]c(=O)c2ccccc2c1=O	-4	-5	-12	-1	79*	15
COc1cccc(-c2cc(NC=O)c3ncc(-c4ccc(C(C)=O)cc4)n3c2)c1	-4	-2	-1	-3	34	.
CCOC(=O)C1CCN(C(C(=O)NC2CCCC2)c2ccc(C)cc2)CC1 (stereo not drawn)	8	5	12	-2	6	4
